Experimental findings from PubChem BioAssay (EPA / NIEHS) are described below.

Test [1] addresses Paired box protein Pax-6 (Homo sapiens) (UniProt P26367). In words: ATG_Pax6_CIS: Attagene CIS-FACTORIAL HepG2 Assay for human Paired Box 6 (PAX6) (AID 2282956). Particulars: HepG2 CIS-FACTORIAL PAX6 reporter transcription, RNA readout; actives raise or lower the signal. In short, it runs like this:
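Fluorescent RT-PCR products separated by capillary electrophoresis report PAX6-linked promoter mRNA in HepG2 cells 24 h post-dose. Curves fitted bidirectionally, DMSO as negative control.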

Test [2] is described as follows: ATG_PXRE_CIS: Attagene CIS-FACTORIAL HepG2 Assay for human Pregnane X Receptor Element (PXRE) (AID 2282957). To be noted: HepG2 Attagene CIS-FACTORIAL PXRE reporter, mRNA; actives raise or lower the signal. In short, it runs like this:
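Reporter transcripts under endogenous PXR-responsive cis-regulation quantified from total RNA of transfected HepG2 cells 24 h post-dosing, via RT-PCR with fluorescent primer extension and capillary electrophoresis. Gain or loss of signal fitted against DMSO baseline.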

The nature of test [3]: ATG_PPRE_CIS: Attagene CIS-FACTORIAL HepG2 Assay for human Peroxisome Proliferator-activated Response Element (PPRE) (AID 2282958). Particulars: HepG2 PPRE cis-element reporter, Attagene transcription factor profiling; actives raise or lower the signal. In outline: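 HepG2 cells transiently transfected with multiplexed cis-element reporter units measure endogenous transcription factor activity. After 24 h compound exposure, reporter mRNA is quantified by RT-PCR, 6-FAM labeling, HpaI digestion and capillary electrophoresis; bidirectional fits are made against DMSO baseline.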

Test [4] in a line: ATG_Sox_CIS: Attagene CIS-FACTORIAL HepG2 Assay for human SRY-box transcription factor (SOX) (AID 2282960). Particulars: HepG2 Attagene cis-factorial SOX reporter, mRNA; actives raise or lower the signal. In outline: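 HepG2 cells transiently transfected with cis-element-driven multiple reporter transcription units, dosed 24 h; reporter mRNA measured by RT-PCR, FAM labelling, HpaI digestion and capillary electrophoresis. Bidirectional fit versus DMSO baseline.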

Test [5] has as its target Transcription factor Sp1 (Homo sapiens) (UniProt P08047). The test is described as follows: ATG_Sp1_CIS: Attagene CIS-FACTORIAL HepG2 Assay for human Specificity Protein 1 (Sp1) (AID 2282961). To be noted: HepG2 Sp1 cis-reporter transcription, actives raise or lower the signal. In short, it runs like this: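 HepG2 cells transiently transfected with multiple reporter transcription units driven by cis-regulatory elements; Sp1-responsive reporter mRNA measured 24 h after dosing by RT-PCR and capillary electrophoresis fluorescence, fitted bidirectionally against DMSO baseline.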

Test [6] in a line: ATG_SREBP_CIS: Attagene CIS-FACTORIAL HepG2 Assay for human Sterol Regulatory Element Binding (SREBP) (AID 2282962). Particulars: HepG2 Attagene cis-factorial SREBP reporter, mRNA; actives raise or lower the signal. In outline:
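Endogenous factor activity is measured in HepG2 through multiplexed reporter units under cis-element control. Following a 24 h incubation, reporter transcripts are reverse-transcribed, PCR-amplified and sized by capillary electrophoresis; activity is fitted in both directions relative to DMSO.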

The target in test [7] is Signal transducer and activator of transcription 3 (Homo sapiens) (UniProt P40763). In words: ATG_STAT3_CIS: Attagene CIS-FACTORIAL HepG2 Assay for human Signal Transducer and Activator of Transcription 3 (STAT3) (AID 2282963). Particulars: HepG2, Attagene cis-factorial STAT3 reporter transcription; actives raise or lower the signal. In short, it runs like this: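 Uses human liver HepG2 transiently carrying cis-regulated reporter transcription units. Following 24 h dosing, reporter mRNA induction was detected by RT-PCR and capillary electrophoresis, analysed bidirectionally versus DMSO.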
Signal transducer and activator of transcription 3 (Homo sapiens), sequence (P40763 whole entry, looked up): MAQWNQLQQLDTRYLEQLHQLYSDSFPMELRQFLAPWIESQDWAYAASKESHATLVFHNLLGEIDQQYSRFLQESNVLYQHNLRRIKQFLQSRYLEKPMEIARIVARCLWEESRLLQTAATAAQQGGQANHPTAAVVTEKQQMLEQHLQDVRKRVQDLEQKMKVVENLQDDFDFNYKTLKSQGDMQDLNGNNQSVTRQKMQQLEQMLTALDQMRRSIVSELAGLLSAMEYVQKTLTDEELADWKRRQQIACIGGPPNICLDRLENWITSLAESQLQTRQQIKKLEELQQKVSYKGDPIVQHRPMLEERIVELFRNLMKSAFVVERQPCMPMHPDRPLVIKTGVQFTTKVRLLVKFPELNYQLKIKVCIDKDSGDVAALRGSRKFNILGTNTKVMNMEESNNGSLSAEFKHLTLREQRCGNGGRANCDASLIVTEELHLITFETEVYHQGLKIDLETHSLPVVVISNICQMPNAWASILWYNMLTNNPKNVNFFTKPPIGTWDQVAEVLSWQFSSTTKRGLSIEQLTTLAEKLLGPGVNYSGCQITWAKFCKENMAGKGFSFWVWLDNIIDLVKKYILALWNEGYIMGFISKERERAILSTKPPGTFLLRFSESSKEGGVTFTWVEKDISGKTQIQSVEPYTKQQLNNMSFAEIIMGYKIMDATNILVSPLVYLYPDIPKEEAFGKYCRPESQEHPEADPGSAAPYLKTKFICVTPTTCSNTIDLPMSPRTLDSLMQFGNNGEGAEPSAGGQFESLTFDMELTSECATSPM

Test [8] is described as follows: ATG_TA_CIS: Attagene CIS-FACTORIAL HepG2 Assay for human TA Basal Promoter (AID 2282964). To be noted: HepG2 Attagene CIS-factorial TA basal promoter reporter; actives raise or lower the signal. In short, it runs like this: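 Cis-factorial format in HepG2: reporters report endogenous factors, not chimeric Gal4 fusions. After 24 h treatment, reporter transcripts were measured by RT-PCR-capillary electrophoresis fluorescence, analysed bidirectionally versus DMSO.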

Test [9] in a line: ATG_TCF_b_cat_CIS: Attagene CIS-FACTORIAL HepG2 Assay for human T-Cell-Factor with beta-catenin (TCF/b-cat) (AID 2282965). To be noted: HepG2 TCF/beta-catenin cis-reporter transcription, actives raise or lower the signal. In outline:
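Using capillary electrophoresis as the read-out, labelled reporter cDNA fragments from transiently transfected HepG2 were sized and quantified. Exposure lasted 24 hours; activity in either direction was referenced to DMSO.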

Test [10] in a line: ATG_TAL_CIS: Attagene CIS-FACTORIAL HepG2 Assay for human TAL Basal Promoter (AID 2282966).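 Also: background control endpoint measuring basal TAL promoter reporter mRNA not a specific factor.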 Particulars: HepG2 Attagene cis-factorial TAL promoter reporter; actives raise or lower the signal. In short, it runs like this:
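Background-control endpoint: basal TAL promoter reporter transcripts in transiently transfected HepG2, measured 24 h after dosing. Read-out by RT-PCR with fluorescent primer extension and capillary electrophoresis; gain or loss of signal fitted relative to DMSO.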

A short description of test [11]: ATG_TGFb_CIS: Attagene CIS-FACTORIAL HepG2 Assay for human Transforming Growth Factor (TGF) (AID 2282967). Particulars: HepG2 Attagene CIS TGFb reporter, mRNA transcription; actives raise or lower the signal. In outline:
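Multiplexed cis-reporter HepG2 system, 24 h treatment; mRNA induction read by fluorescence after RT-PCR and CE; DMSO negative control, bidirectional curve fitting.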

A short description of test [12]: ATG_VDRE_CIS: Attagene CIS-FACTORIAL HepG2 Assay for human Vitamin D Receptor Element (VDRE) (AID 2282968). Particulars: HepG2 VDRE cis-reporter transcription, actives raise or lower the signal. In outline:
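Transfected HepG2 reporter cells, chemical treatment 24 h. RNA isolated, cDNA amplified with reporter-specific primers, products analysed by capillary electrophoresis. Endpoint fitted in both directions versus DMSO.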

Test [13] concerns the target Estrogen receptor (Homo sapiens) (UniProt P03372). In words: ATG_ERa_TRANS: Attagene TRANS-FACTORIAL HepG2 Assay for human Estrogen Receptor alpha (ERa) (AID 2282970; active = hit-call score of the fitted dose curve at least 0.9, where 1 is the maximum). Particulars: HepG2 Attagene TRANS ERa GAL4 reporter, mRNA. In outline:
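Reporter transcripts were measured 24 h after dosing by RT-PCR with fluorescent primer extension and capillary electrophoresis. The system is transiently transfected HepG2 expressing exogenous NR-Gal4 chimeras driving GAL4-UAS reporters; DMSO is the baseline.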

In test [14] the target is X-box-binding protein 1 (Homo sapiens) (UniProt P17861). In words: ATG_Xbp1_CIS: Attagene CIS-FACTORIAL HepG2 Assay for human X-box Binding Protein 1 (XBP1) (AID 2282972). Particulars: HepG2 XBP1 cis-element reporter, Attagene multiplex; actives raise or lower the signal. In outline:
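Multiplexed cis-reporter readout in transfected HepG2 liver cells. Exposure lasted 24 hours. Activity in either direction was fitted against DMSO as negative control and baseline.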

Test [15] is described as follows: ATG_GAL4_TRANS: Attagene TRANS-FACTORIAL HepG2 Assay for GAL4 (Internal Marker) (AID 2282976; active = hit-call score of the fitted dose curve at least 0.9, where 1 is the maximum). To be noted: HepG2 Attagene TRANS GAL4 internal marker reporter. In outline: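 In transfected human HepG2 liver cells dosed 24 h, GAL4 reporter mRNA serves as a baseline marker. Detection by RT-PCR with fluorescent capillary electrophoresis, activity fitted upward relative to DMSO.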

The nature of test [16]: ATG_RORE_CIS: Attagene CIS-FACTORIAL HepG2 Assay for human RAR-related Orphan Receptor Element (RORE) (AID 2282959). To be noted: HepG2 Attagene cis-factorial RORE reporter, mRNA; actives raise or lower the signal. In short, it runs like this:
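HepG2 cells transiently transfected with multiple cis-element reporter transcription units, exposed to chemical for 24 h. Reporter mRNA quantified by RT-PCR, 6-FAM primer-extension labeling, HpaI digestion and capillary electrophoresis; bidirectional fit versus DMSO baseline.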

A short description of test [17]: ATG_M_19_TRANS: Attagene TRANS-FACTORIAL HepG2 Assay for M19 Transcription Factor (Internal Marker) (AID 2282974; active = hit-call score of the fitted dose curve at least 0.9, where 1 is the maximum). To be noted: HepG2 Attagene TRANS-FACTORIAL M19 internal marker reporter. In outline: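 HepG2 cells transiently transfected with multiple GAL4-UAS reporter transcription units were exposed to chemicals for 24 h. Reporter mRNA was read by RT-PCR, 6-FAM primer extension, HpaI digestion and capillary electrophoresis; gain of signal fitted relative to DMSO.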

Structures are written as SMILES. Inconclusive results are not listed. Activity calls are given as the source filed them. The calls were made as follows, unless noted: active = hit-call score of the fitted dose curve at least 0.9, where 1 is the maximum; inactive = score below 0.9.

X-box-binding protein 1 (Homo sapiens), sequence (P17861 whole entry, looked up): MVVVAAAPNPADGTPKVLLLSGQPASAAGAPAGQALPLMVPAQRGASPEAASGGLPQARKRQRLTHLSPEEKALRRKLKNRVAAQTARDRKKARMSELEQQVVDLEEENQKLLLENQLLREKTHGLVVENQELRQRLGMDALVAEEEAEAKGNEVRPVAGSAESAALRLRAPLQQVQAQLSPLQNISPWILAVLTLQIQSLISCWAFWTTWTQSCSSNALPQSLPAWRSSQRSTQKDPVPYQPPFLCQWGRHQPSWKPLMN
Paired box protein Pax-6 (Homo sapiens), sequence (P26367 whole entry, looked up): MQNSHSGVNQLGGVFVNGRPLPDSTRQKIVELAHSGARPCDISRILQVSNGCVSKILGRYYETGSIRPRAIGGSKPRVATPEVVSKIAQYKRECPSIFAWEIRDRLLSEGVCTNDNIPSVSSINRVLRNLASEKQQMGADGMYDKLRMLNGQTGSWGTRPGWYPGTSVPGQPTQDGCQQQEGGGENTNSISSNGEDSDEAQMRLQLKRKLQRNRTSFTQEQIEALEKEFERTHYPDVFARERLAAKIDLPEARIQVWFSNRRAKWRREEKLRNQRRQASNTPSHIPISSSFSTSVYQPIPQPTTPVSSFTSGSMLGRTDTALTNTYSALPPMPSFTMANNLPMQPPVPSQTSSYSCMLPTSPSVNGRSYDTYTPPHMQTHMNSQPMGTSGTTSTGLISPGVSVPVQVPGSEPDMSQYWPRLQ
Transcription factor Sp1 (Homo sapiens), sequence (P08047 whole entry, looked up): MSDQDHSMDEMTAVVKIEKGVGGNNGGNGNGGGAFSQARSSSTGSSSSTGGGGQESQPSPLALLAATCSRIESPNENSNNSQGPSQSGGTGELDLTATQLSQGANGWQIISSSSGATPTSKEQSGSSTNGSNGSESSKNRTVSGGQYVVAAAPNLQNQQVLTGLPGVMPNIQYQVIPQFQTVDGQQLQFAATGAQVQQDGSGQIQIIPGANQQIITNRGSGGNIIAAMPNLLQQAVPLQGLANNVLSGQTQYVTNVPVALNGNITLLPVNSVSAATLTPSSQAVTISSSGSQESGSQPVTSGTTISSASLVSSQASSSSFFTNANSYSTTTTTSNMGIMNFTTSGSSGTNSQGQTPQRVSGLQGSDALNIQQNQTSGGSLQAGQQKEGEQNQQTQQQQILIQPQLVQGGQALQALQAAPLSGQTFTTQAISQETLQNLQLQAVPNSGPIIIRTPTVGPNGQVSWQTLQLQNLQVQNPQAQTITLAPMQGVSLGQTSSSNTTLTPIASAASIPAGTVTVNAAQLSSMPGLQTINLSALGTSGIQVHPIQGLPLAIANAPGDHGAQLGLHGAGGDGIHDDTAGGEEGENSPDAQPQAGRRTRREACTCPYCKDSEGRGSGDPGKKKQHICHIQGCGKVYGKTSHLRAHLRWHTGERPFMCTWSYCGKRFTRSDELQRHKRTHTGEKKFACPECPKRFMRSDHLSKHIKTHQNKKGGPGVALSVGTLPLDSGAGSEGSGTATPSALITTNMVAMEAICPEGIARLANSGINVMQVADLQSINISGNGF
Estrogen receptor (Homo sapiens), sequence (P03372 whole entry, looked up, the tested form may be a part): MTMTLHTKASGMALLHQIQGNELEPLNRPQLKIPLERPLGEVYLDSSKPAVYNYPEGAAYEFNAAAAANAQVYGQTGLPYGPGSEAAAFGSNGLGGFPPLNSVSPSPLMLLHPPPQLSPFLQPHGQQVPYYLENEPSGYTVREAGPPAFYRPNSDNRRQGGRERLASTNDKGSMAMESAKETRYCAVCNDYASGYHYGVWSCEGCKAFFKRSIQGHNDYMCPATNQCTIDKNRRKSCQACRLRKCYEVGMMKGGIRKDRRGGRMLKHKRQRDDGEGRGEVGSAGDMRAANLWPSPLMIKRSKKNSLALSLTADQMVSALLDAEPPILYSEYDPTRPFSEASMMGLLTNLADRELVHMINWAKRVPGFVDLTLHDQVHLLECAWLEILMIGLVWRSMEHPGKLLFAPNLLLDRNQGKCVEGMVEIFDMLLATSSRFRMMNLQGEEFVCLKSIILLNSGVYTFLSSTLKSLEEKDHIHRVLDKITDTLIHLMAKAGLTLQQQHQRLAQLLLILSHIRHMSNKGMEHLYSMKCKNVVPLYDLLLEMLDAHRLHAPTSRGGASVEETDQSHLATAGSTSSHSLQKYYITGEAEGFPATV

Regarding `O=P(OC(CCl)CCl)(OC(CCl)CCl)OC(CCl)CCl`, the AC50 in [1] is 46.9 µM (active); in [2] it was 0.371 µM (active); in [6] it was 24.4 µM (active); in test [7] it was 188 µM (active); in test [9], 100 µM (active); in [12], 3.53 µM (active). The AC50 in test [14] was 100 µM (active). The compound was called inactive in [3], in [4], in test [5], in [8], in [10] and in [11]. Further, the compound was called inactive in test [13] and in [15].
Consider `CC(C)=CCC/C(C)=C\CO`, for which the compound was called inactive in test [1], in [16], in test [4], in test [5], in test [6] and in test [7]. Moreover, the compound was called inactive in [8], in [9], in test [10], in test [11], in [12] and in [14]. Also, the call in test [17] was inactive. Besides, the AC50 in test [2] was 7.34 µM (active).
For the compound `CC(=O)OC[C@H]1O[C@@](COC(C)=O)(O[C@H]2O[C@H](COC(C)=O)[C@@H](OC(C)=O)[C@H](OC(C)=O)[C@H]2OC(C)=O)[C@@H](OC(C)=O)[C@@H]1OC(C)=O`, the call in test [1], in test [16], in test [4], in test [6], in [7] and in test [8] was inactive. In addition, the compound was called inactive in test [9], in [10], in test [11], in test [12], in test [14] and in [15]. In addition, the AC50 in test [2] is 20.1 µM (active).
Regarding `Oc1ccc2c(c1)-c1ccccc1C2`, the AC50 in [1] was 33.5 µM (active); in [3] it was 46.4 µM (active); in [16] it was 24.7 µM (active); in [4], 54.2 µM (active); in test [8], 37.2 µM (active); in test [9], 3.93 µM (active). In addition, the values for the AC50 in test [12] and in test [14] were 28.8 µM (active) and 57.7 µM (active), respectively. Further, the compound was classed as inactive in [2], in test [6], in [7], in [10], in test [11] and in [15].

The AC50 is the concentration at which the activity in the assay is half-maximal.
